# Among all 16,000 compounds or so, about 2,600 (16%) were called active. Another 20% or so got no clear call; they are omitted. The call rests on the fitted dose curve; in most records, active means well fitted curve in the direction sought with a large enough effect; inconclusive means small, poorly fitted or top-dose-only effect, or effect the other way; inactive means no such curve, though single readings can be large or run the other way. The list comes from a sample in which actives are over-represented; it also holds similar structures and randomly drawn compounds.
# Target: Cytochrome P450 2D6 (Homo sapiens) (UniProt P10635)
# Experiment: Cytochrome panel assay with activity outcomes
# Conditions: recombinant CYP, pro-luciferin dealkylation, luminescence, p450-cyp2d6; series mostly up to 57.1 µM; activity, negative = inhibition: at the top concentration
# On the % scale 0 is the no-effect control and ±100 the full control effect.
# Sequence of Cytochrome P450 2D6 (Homo sapiens) (P10635 whole entry, looked up): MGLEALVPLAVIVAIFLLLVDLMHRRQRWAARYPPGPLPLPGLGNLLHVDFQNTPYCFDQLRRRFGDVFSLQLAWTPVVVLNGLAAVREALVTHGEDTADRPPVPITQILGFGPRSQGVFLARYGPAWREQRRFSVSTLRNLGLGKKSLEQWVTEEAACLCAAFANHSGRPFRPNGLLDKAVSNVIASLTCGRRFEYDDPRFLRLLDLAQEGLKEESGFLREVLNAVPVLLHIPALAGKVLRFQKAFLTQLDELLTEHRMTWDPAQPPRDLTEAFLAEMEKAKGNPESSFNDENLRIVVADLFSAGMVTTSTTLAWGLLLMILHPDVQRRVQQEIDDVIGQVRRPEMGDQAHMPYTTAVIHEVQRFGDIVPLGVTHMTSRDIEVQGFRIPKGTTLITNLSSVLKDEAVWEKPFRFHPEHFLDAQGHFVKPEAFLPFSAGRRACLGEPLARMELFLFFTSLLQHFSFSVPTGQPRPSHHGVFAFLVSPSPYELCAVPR
Compound,"activity, negative = inhibition",AC50
O=NN(Cc1ccc(Cl)cc1)[C@@H](C(=O)O)c1ccccc1,6.33% [at 11.4 µM] (inactive),–
Cc1cc(C)cc(NC(=S)NC2CC3CCC(C2)N3Cc2ccco2)c1 (centres undefined),–,17.8 µM (active)
CC(C)CNCCc1ccccn1,-13.8% [at 11.4 µM] (inactive),–
CN1CCc2nc3sc(C(=O)NC(C)(C)C)c(N)c3cc2C1,-24.5% (inactive),–
CC(C)CNC(=S)NC1CC2CCCC(C1)N2Cc1ccco1 (centres undefined),–,2 µM (active)
O=C(O)CCCc1ccc(N(CCCl)CCCl)cc1,1.05% [at 25.6 µM] (inactive),–
O=C(Nc1ccccc1)N1CCC2(CC1)CCN(C(=O)Oc1ccccc1)CC2,-14.2% (inactive),–
Cc1cc(Cc2cc(C)c(N)cc2N)c(N)cc1N,-18.6% [at 11.4 µM] (inactive),–
Cc1nc2ccccc2cc1C[N+]12CN3CN(CN(C3)C1)C2,-2.3% [at 11.4 µM] (inactive),–
CC1=C(C)[N+](=O)C2(O)CCCCC2(C)N1[O-] (centres undefined),18.1% (inactive),–
CCC(CC)C(=O)NC1CCSC1=O (centres undefined),0.616% (inactive),–
CCNC(C)(C)[C@@H](SS)c1ccc(Br)cc1,–,2 µM (active)
COc1ccc(OC)c([C@H](O)[C@H](C)N)c1,-12.7% [at 25.6 µM] (inactive),–
COC(=O)C(O)(c1c(C)[nH]c2ccccc12)C(F)(F)F (centres undefined),-14.7% (inactive),–
O=c1[nH]c(=O)n([C@H]2C[C@H](O)[C@H](CO)O2)cc1/C=C\Br,-3.53% (inactive),–
C=CCN1C(=O)c2ccccc2Sc2ccc(C(=O)N3CCC4(CC3)OCCO4)cc21,-5.85% (inactive),–
O=C(C[n+]1ccc2ccccc2c1)c1ccc2ccc3ccccc3c2c1,–,0.794 µM (active)
CO[C@H]1[C@H](O)[C@H](O[C@@H]2[C@H](Oc3cccc4c(O)c5c(=O)oc6ccc(C)c7c(=O)oc(c34)c5c67)O[C@@H](C)[C@H](O)[C@H]2O)O[C@@H](C)[C@@H]1O,19.6% [at 11.4 µM] (inactive),–
O=c1cc(-c2ccc(O)cc2)oc2cc(O)cc(O)c12,5.24% (inactive),–
C[Se]C[C@@H](N)C(=O)O,15.1% (inactive),–
NC(N)=Nc1ccc2[nH]c3c(c2c1)C[C@]1(O)[C@@H]2Cc4ccc(O)c5c4[C@]1(CCN2CC1CC1)[C@H]3O5,2.41% (inactive),–
CCOC(=O)C1=C(C)OC(N)=C(C#N)C12C(=O)N(C)c1ccccc12 (centres undefined),22.5% (inactive),–

Compound,"activity, negative = inhibition",AC50
COc1ccc2[nH]cc(CCN)c2c1,-16.5% (inactive),–
CC(=O)NCCc1c[nH]c2ccccc12,1.29% (inactive),–
OC(Cn1c2ccccc2c2ccccc21)C[n+]1ccccc1 (centres undefined),–,0.0126 µM (active)
CNC(=O)Oc1ccc2c(c1)[C@@]1(C)CCN(C)[C@@H]1N2C,–,0.251 µM (active)
N#Cc1ccc(CN2CCC3(CC2)CCN(C(=O)Oc2ccccc2)CC3)cc1,1.3% (inactive),–
CCOc1ccc2c(c1)C(C)=CC(C)(C)N2,–,2.51 µM (active)
CN1C(=O)C(=Cc2ccc(N3CCCCC3)o2)C(=O)N(C)C1=S,1.93% (inactive),–
CN1C(=O)c2ccccc2Sc2ccc(C(=O)N3CCC4(CC3)OCCO4)cc21,13.9% (inactive),–
O=C(O)[C@H]1[O][Sb][O][C@@H](C(=O)O)C1O (some centres undefined),-8.1% [at 11.4 µM] (inactive),–
O=C(Nc1ccc(C(F)(F)F)cc1)c1cccn(Cc2ccc3c(c2)OC(F)(F)O3)c1=O,-11.5% (inactive),–
O=C(Nc1ccccc1)N1CC[C@@]2(CCCN(C(=O)Oc3ccccc3)C2)C1,-0.759% (inactive),–
CP(=O)(O)C1=CCNCC1,-1.3% (inactive),–
N[C@@H](CCCP(=O)(O)O)C(=O)O,5.98% (inactive),–
CC[C@H](C)C(=O)O[C@@H]1[C@H](O)[C@@H]2[C@H](CN3C[C@@H](C)CC[C@@H]3[C@@]2(C)O)[C@@H]2C[C@@]34O[C@@]5(O)[C@@H](OC(=O)[C@](C)(O)CC)CC[C@@]3(C)[C@H]5[C@H](OC(C)=O)[C@@H](OC(C)=O)[C@H]4[C@]12O,9.64% [at 25.6 µM] (inactive),–
CS(=O)(=O)Nc1ccc(Cc2noc(-c3ccc4[nH]cc(CCN)c4c3)n2)cc1,–,0.126 µM (active)
Cn1cnc(CCN)c1,10.3% (inactive),–
CCCCCCCC/C=C\CCCCCCCC(N)=O,12.7% (inactive),–
O=C(O)c1nn(Cc2ccc(Cl)cc2Cl)c2ccccc12,0.0532% (inactive),–
COc1ccc2c(c1)[C@]13CCCC[C@@H]1[C@H](C2)NCC3,–,6.31 µM (active)
O=C1c2ccccc2-c2cc([N+](=O)[O-])c([N+](=O)[O-])cc21,–,3.16 µM (active)
NNC(=O)c1ccc(O)cc1,-8.63% (inactive),–
CC(N)Cc1ccccc1Sc1ccc(O)cc1 (centres undefined),–,10 µM (active)

# Reference: PubChem BioAssay AID1851 (National Center for Advancing Translational Sciences (NCATS), 2009)
